Reference: PubChem BioAssay AID651785 (The Scripps Research Institute Molecular Screening Center, 2012)
The whole screen tested about 2,400 compounds, of which about 950 (40%) were called active. The list is a sample of the results. Values without a mark were called inactive. No stated cut-off is given here; in the data, active means inhibition above about 49%; inactive means the rest.

The molecules below were run against Trace amine-associated receptor 1 (Homo sapiens) (UniProt Q96RJ0) (assay: human TAAR1 antagonists, retest of hits, confirmation, cell-based, fluorescence (AID 651785;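 further: CHO-Ga16 host cells challenged with agonist PEA near its EC80; 0% = agonist at EC80 plus vehicle and 100% = vehicle with no agonist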)). Details: TAAR1-expressing cells, fluorescence antagonist read-out; at 3 µM; hits give high values.
Chain of Trace amine-associated receptor 1 (Homo sapiens) (Q96RJ0 whole entry, looked up, the tested form may be a part): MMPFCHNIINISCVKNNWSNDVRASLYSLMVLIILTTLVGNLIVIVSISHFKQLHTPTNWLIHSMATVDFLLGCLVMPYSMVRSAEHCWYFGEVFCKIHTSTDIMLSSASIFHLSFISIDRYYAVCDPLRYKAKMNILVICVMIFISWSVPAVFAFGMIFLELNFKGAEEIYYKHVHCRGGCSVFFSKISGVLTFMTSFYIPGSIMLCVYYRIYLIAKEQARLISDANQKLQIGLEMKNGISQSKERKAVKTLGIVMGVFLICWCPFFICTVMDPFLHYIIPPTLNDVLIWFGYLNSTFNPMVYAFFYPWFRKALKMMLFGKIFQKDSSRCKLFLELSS

Structure (SMILES)	inhibition
Cc1ccccc1OCC(=O)Nc1ccc(N2CCN(C(=O)C(C)C)CC2)c(Cl)c1	55.3% (active)
Cc1ccc(NC(=O)c2ccc(CSc3ncnc4nc[nH]c34)cc2)c(C)c1	25.9%
Cc1cccc(NC(=O)c2nc[nH]c2C(=O)NCC(=O)OCc2ccccc2)c1	46%
COc1ccc(C(=O)Nc2ccccc2C(=O)N/N=C/c2ccc(O)c(OC)c2)cc1	45.9%
Cc1ccc2cccc(OCCCOc3ccccc3CO)c2n1	26.4%
O=C1c2ccccc2C(=O)N1CCC#Cc1ccc2cc(C3(O)CCCCC3)oc(=O)c2c1	69.5% (active)
C=CCn1c(SCc2cccc(F)c2)nc2cc(C(=O)N3CCC(C(N)=O)CC3)ccc2c1=O	43.9%
C=CCc1cc(S(=O)(=O)c2ccc(O)c(CC=C)c2)ccc1O	26.4%
COc1ccc(CN(C)C(=O)c2cc(-c3ccc(C)cc3C)nc3ccccc23)c(OC)c1OC	53.7% (active)
CC(=O)c1ccccc1OCc1ccc(C(=O)c2ccccc2)cc1	56.3% (active)
CC(C)Oc1cc(F)ccc1-c1cc(C(=O)Nc2ccc(F)cc2)[nH]n1	46.1%
COc1ccc(C(=O)Oc2ccc(-c3nnco3)cc2)cc1S(=O)(=O)N1CCOCC1	47.2%
O=C(Nc1ccccc1-c1nnn(CC(=O)N2CCN(c3ccccc3)CC2)n1)c1cccs1	52.1% (active)
Oc1ccc(/C=N/Nc2nc(-c3ccccc3F)nc3ccccc23)c(O)c1	55.8% (active)
C[C@@H]1CN([C@@H](C)CO)S(=O)(=O)c2ccc(C#Cc3cccc(F)c3)cc2O[C@H]1CN(C)S(=O)(=O)c1cn(C)cn1	53% (active)
COc1ccc(/C=C/C(=O)Nc2ccc(C34CC5CC(CC(O)(C5)C3)C4)cc2)cc1OC	57.9% (active)
CCOc1ccc(N2CC(C(=O)N/N=C/c3sccc3C)CC2=O)cc1 (stereo not drawn)	9.4%
CC(=O)Nc1ccc(NC(=O)COC(=O)C2CCC(C(C)(C)C)CC2)cc1 (stereo not drawn)	52.9% (active)
COc1ccc(-c2cc(C(=O)N(C)Cc3ccc(OC)c(OC)c3OC)c3ccccc3n2)cc1OC	56.9% (active)
Cc1cccc(NC(=O)c2ccc(COc3ccccc3[N+](=O)[O-])o2)n1	35%
O=C(Oc1ccc(-c2nnco2)cc1)c1ccc(F)c(S(=O)(=O)N2CCOCC2)c1	61.4% (active)

Structure (SMILES)	inhibition
O=C(Nc1ccc(-c2nnc(-c3ccccc3)o2)cc1)c1ccc(Br)o1	21.3%
CCCCNc1c(-c2cccc(Sc3ccc(OC)cc3)c2)nc2ccccn12	61.9% (active)
CC(=O)OCCN(CCCn1c(-c2ccncc2)nc2ccccc21)c1nc(-c2ccc(C)cc2)cs1	36.5%
O=C(NCc1ccc2c(c1)OCO2)c1c(-c2ccsc2)sc2ccccc12	26.4%
COc1ccc(-c2cc(C(=O)Nc3ccccc3O)c3ccccc3n2)cc1	59% (active)
Nc1nonc1-n1nnc(C(=O)N/N=C/c2c[nH]c3ccccc23)c1-c1ccccc1	33.6%
COc1ccc(-c2cc(C(=O)N(C)Cc3ccccc3)c3ccccc3n2)cc1	44.3%
CSc1nc(-c2ccccc2)nc(C(Cl)Cl)n1	36.6%
O=C(NCC1CCCO1)c1cc2c([nH]c3ccccc32)c(-c2ccc(F)cc2)n1 (stereo not drawn)	46%
CCc1ccc2c(c1)NC(=O)C2(C)Cc1ccc(OC(F)(F)F)cc1 (stereo not drawn)	44.5%
COc1cc2ccccc2cc1C(=O)Nc1ccc(NC(=O)c2cccs2)cc1	45.9%
C[C@H](NC(=O)c1nc[nH]c1C(=O)NCC(=O)OC(C)(C)C)C(=O)OCc1ccccc1	46.1%
C=CCC[C@@H](Cc1ccc(F)cc1)C(=O)O[C@H](CNC(=O)[C@H](CC=C)CC(=O)N(CCO)Cc1ccccc1)c1ccccc1	57.8% (active)
O=C(CN1CCCSc2ccccc21)N1CCN(S(=O)(=O)c2cccc(F)c2)CC1	34.9%
Cc1ccc(-n2c(C)cc(/C=N\NC(=O)CC(=O)NC(C)C)c2C)cc1	97.9% (active)
CCOC(=O)C1C(c2ccc(OC)c(OC)c2)c2c([nH][nH]c2=O)CC1(C)O (stereo not drawn)	38.7%
N#Cc1cccc(NC(=O)COC(=O)c2ccccc2C(=O)c2ccc(Cl)c([N+](=O)[O-])c2)c1	52.5% (active)
O=C(NCCN1C(=O)S/C(=C\c2cccnc2)C1=O)c1ccc(S(=O)(=O)N2CCCC2)cc1	29.7%
C/C(=N\Nc1ncc(Cl)cc1Cl)c1ccc(S(=O)(=O)NCc2ccco2)cc1	33%
COc1ccc(CCNC(=O)C(=O)NCC2OCCN2S(=O)(=O)c2ccc(OC)c(C)c2)cc1 (stereo not drawn)	26.8%
CSc1ncnc2c1ncn2CC(=O)C1CCC2C3CCC4=CC(=O)CCC4(C)C3CCC12C (stereo not drawn)	61.9% (active)

Structure (SMILES)	inhibition
COC(=O)c1sccc1NC(=O)c1cc(OC)c(OC)c(OC)c1	37.3%
CC(=O)n1cc([C@H]2C=C(C(=O)N3CCOCC3)O[C@@H](OCc3ccc(CO)cc3)C2)c2ccccc21	40.4%
CNC(=O)c1ccsc1NC(=O)c1ccc(S(=O)(=O)N2CCc3ccccc32)cc1	43.2%
Cn1c2ccccc2c(=O)c2c(=O)n(Cc3ccco3)c(COc3ccccc3)nc21	51% (active)
COc1ccc(NC(=O)c2cc(-c3ccc(C)o3)nc3ccccc23)cc1	41.2%
Clc1ccc(Nc2ncnc3c2nnn3Cc2ccccc2)cc1	31%
CCC(=O)Oc1cccc(C(=O)Nc2ccc(-c3nnc(-c4ccco4)o3)cc2)c1	46.1%
CC(C)(C)OC(=O)NCCCCCNC(=O)c1nc[nH]c1C(=O)NCc1ccccc1	37.2%
CN(c1ccccc1)S(=O)(=O)c1cc(C(=O)Nc2nc3ccccc3[nH]2)ccc1Cl	50.8% (active)
OC(c1ccccc1)(c1ccccc1)C1CCN(CCCOc2ccc(-c3ccsc3)cc2)CC1	43.2%
COc1ccc(NC(=O)C2CCCN(S(=O)(=O)c3cccc4cccnc34)C2)cc1OC (stereo not drawn)	45.3%
O=C(NCCN1CCOCC1)c1ccc(/C=C2\Sc3ccccc3N(Cc3ccc(F)cc3)C2=O)cc1	52.2% (active)
CSC(=S)N/N=C/c1c[nH]c2ccccc12	65.5% (active)
O=C(COC(=O)CCCSc1nc2ccccc2[nH]1)Nc1ccc(Oc2ccccc2)cc1	50.7% (active)
O=S1(=O)c2c(cccc2N2CCCCC2)O[C@H](COCc2ccccc2)CN1C1CC1	32.1%
CCN=C1SC(CC(=O)Nc2ccc(C)cc2)C(=O)N1CC (stereo not drawn)	59.2% (active)
Cc1ccc(SCc2c(C(=O)N/N=C/c3cccnc3)nnn2-c2nonc2N)cc1	59.3% (active)
Cc1nc(N2CCN(c3ccccn3)CC2)c2c(C)c(C(=O)Nc3ccc(F)cc3)sc2n1	53% (active)
C=CCC[C@H](Cc1ccc(F)cc1)C(=O)OC[C@H](C)NC(=O)[C@H](CC=C)CC(=O)N(CCO)Cc1ccccc1	54% (active)
CCN1CCc2c(C#N)c(NCc3ccccc3)nc(NCCO)c2C1	0.04%
CC(=O)N1CCN(C(=O)c2cc(-c3ccc(Cl)s3)nc3ccccc23)CC1	38.7%

Structure (SMILES)	inhibition
COC(=O)Cc1nnn2c1[C@H](C)[C@H](c1ccccc1Br)OCC2	65.9% (active)
Cc1onc(-c2c(F)cccc2Cl)c1C(=O)Nc1cccc(S(=O)(=O)N2CCCCC2)c1	46%
CC(C)N(Cc1ccccc1)C(=O)COC(=O)c1ccccc1SCC(=O)N1CCCC1	52.8% (active)
O=C(COC(=O)c1c2c(nc3ccccc13)CCCC2)c1ccc(Br)s1	41%
Cc1ccc(C)c(N2CCN(C(=O)CCCCCn3c(=S)[nH]c4ccc(N5CCOCC5)cc4c3=O)CC2)c1	54.2% (active)
Cc1cc(C(C)(C)C)oc1C(=O)N(CC(=O)NC1CCCC1)Cc1ccc(Cl)cc1	43.7%
COc1ccc(C(=O)Nc2cccc(NC(=O)c3ccc(OC)cc3OC)n2)c(OC)c1	45.9%
CC/C(=N/Nc1ccccc1)c1cnnc(SC)n1	1.16%
Cc1nn(-c2ccccc2)c(C)c1NC(=O)COC(=O)c1cc(Cl)ccc1O	56.2% (active)
Cc1cc(Br)ccc1NC(=O)c1cnc(N2CCN(c3ccccn3)CC2)c2ccccc12	55.2% (active)
COc1ccc(S(=O)(=O)N2CCCC(C(=O)Nc3ccc(NC(=O)c4ccccn4)cc3)C2)cc1 (stereo not drawn)	56.2% (active)
CSCCC(NC(=O)COc1ccccc1)C(=O)OCC(=O)c1cc2ccccc2o1 (stereo not drawn)	33.3%
Cc1ccccc1NC(=O)Cc1nc(COC(=O)C(C)(C)Oc2ccc(Cl)cc2)cs1	58.9% (active)
COc1ccc(-c2nn(-c3ccccc3)cc2C(=O)Nc2nccs2)cc1OC	46.5%
O=C(N/N=C/c1ccc(OC(=O)c2ccccc2Cl)cc1)c1ccc(O)cc1	57% (active)
COc1ccc(C2=NOC(Cn3nc(C(=O)NCc4ccc5c(c4)OCO5)cc3-c3ccccc3)C2)cc1 (stereo not drawn)	48.2%
Cc1cccc(C)c1NC(=O)CNC(=O)C1CCCC1	2.87%
CCOC(=O)C1=C(NC(=S)NC(=O)c2ccccc2)c2ccccc2CC1(C)C	42.7%
COc1ccc(CCNC(=O)c2ccc(CS(=O)(=O)c3ccc(Br)cc3)o2)cc1OC	52.1% (active)
C[C@H](O)[C@@H]1C(=O)N2CCc3c([nH]c4c(-c5ccc6c(c5)OCO6)cccc34)[C@@H]2C[C@@H]1N(C)C(=O)c1ccco1	37.4%
